Measurements reported in the supplement of paper PMC10849652.
The full data set covers some 8,800 targets. This sample favours those with a hit. About 0.5% of all pairs of compound and target were hits. Unmarked numbers belong to inactive results.

Legend:
Experiment in all cases: log2 fold change, soluble protein after heating vs DMSO (PISA); higher = thermal stabilisation; K562 lysate, 10 uM; active = over 0.2 and 3.5 SD of the protein, either way, in both replicates (recomputed)
[1] = compound: C[C@H](C1=CC=C(C=C1)C(=O)NC2=C3C=CNC3=NC=C2)N
In short: (§1)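 K562 pellets were dounce-homogenised in PBS pH 7.4 containing 1 mM MgCl2, and the crude extract, at 1 mg/mL protein, was exposed to 10 μM compound for 30 min. Aliquots were heated for 3 min across 48°C-58°C, pooled, brought to 0.5% NP-40 at 4°C and spun at 21,000xg for 90 min, with the supernatant taken as soluble protein. TMTpro 16plex LC-MS/MS with equalised channel sums quantified that protein. Values are log-two fold changes in thermal stability relative to solvent controls, taken from duplicates.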

[2] = compound: C[C@H](Nc1ncnc2nc[nH]c12)c1cc2cccc(Cl)c2c(=O)n1-c1ccccc1 [duvelisib]
In short: as §1

[3] = compound: Cc1cc(Nc2cc(CN3CCOCC3)c3nc(C)c(Cc4ccc(Cl)cc4F)n3n2)n[nH]1 [gandotinib]
In short: as §1

[4] = compound: Cc1cc(Nc2cc(N3CCN(C)CC3)nc(Sc3ccc(NC(=O)C4CC4)cc3)n2)n[nH]1 [tozasertib]
In short: as §1

[5] = compound: Cc1cccc(CC(=O)N2CCc3c2ccc(-c2cn(C)c4ncnc(N)c24)c3F)n1
In short: as §1

[6] = compound: Cc1nc(Nc2ncc(C(=O)Nc3c(C)cccc3Cl)s2)cc(N2CCN(CCO)CC2)n1 [dasatinib]
In short: as §1

[7] = compound: Cn1cc(-c2ccc3c(c2)CCN3C(=O)Cc2cccc(C(F)(F)F)c2)c2c(N)ncnc21
In short: as §1

[8] = compound: NC1(c2ccc(-c3nc4ccn5c(=O)[nH]nc5c4cc3-c3ccccc3)cc2)CCC1
In short: as §1

[9] = compound: CS(=O)(=O)CCNCc1ccc(-c2ccc3ncnc(Nc4ccc(OCc5cccc(F)c5)c(Cl)c4)c3c2)o1 [lapatinib]
In short: as §1

[10] = compound: C[C@@H](Oc1cc(-c2cnn(C3CCNCC3)c2)cnc1N)c1c(Cl)ccc(F)c1Cl [crizotinib]
In short: as §1

[11] = compound: Cc1ccc(-n2nc(C(C)(C)C)cc2NC(=O)Nc2ccc(OCCN3CCOCC3)c3ccccc23)cc1 [doramapimod]
In short: as §1

[12] = compound: Cn1cc(CNCC2CCN(c3ncc(C(=O)NO)cn3)CC2)c2ccccc21 [quisinostat]
In short: as §1

[13] = compound: NC(=O)Nc1cc(-c2cccc(F)c2)sc1C(=O)N[C@H]1CCCNC1
In short: as §1

[14] = compound: NC(=O)c1cnc(N[C@@H]2CCCC[C@@H]2N)nc1Nc1cccc(-n2nccn2)c1
In short: as §1

[15] = compound: Cc1cn(-c2cc(NC(=O)c3ccc(C)c(Nc4nccc(-c5cccnc5)n4)c3)cc(C(F)(F)F)c2)cn1 [nilotinib]
In short: as §1

[16] = compound: Cc1nc(Nc2n[nH]c3c2CN(C(=O)N[C@H](CN(C)C)c2ccccc2)C3(C)C)c2sccc2n1
In short: as §1

[17] = compound: Cc1ncc(-c2ccnc(Nc3ccc(S(C)(=O)=O)cc3)n2)n1C(C)C
In short: as §1

[18] = compound: Cn1cncc1[C@@](N)(c1ccc(Cl)cc1)c1ccc2c(c1)c(-c1cccc(Cl)c1)cc(=O)n2C [tipifarnib]
In short: as §1

[19] = compound: CS(=O)(=O)N1CCN(Cc2cc3nc(-c4cccc5[nH]ncc45)nc(N4CCOCC4)c3s2)CC1 [pictilisib]
In short: as §1

[20] = compound: Cc1ccc(NC(=O)c2ccc(CN3CC[C@H](N(C)C)C3)c(C(F)(F)F)c2)cc1Nc1nccc(-c2cncnc2)n1 [bafetinib]
In short: as §1

Sequence of UniProt O94760 (O94760 whole entry, looked up): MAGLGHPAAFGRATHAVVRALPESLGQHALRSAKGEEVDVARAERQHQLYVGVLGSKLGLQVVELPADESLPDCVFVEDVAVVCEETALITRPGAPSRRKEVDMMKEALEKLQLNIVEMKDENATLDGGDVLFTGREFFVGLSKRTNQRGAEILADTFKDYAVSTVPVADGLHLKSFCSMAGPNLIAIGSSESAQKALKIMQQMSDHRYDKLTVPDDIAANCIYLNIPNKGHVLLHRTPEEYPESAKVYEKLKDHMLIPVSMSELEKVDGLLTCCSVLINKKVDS
Sequence of UniProt Q9UBU7 (Q9UBU7 whole entry, looked up): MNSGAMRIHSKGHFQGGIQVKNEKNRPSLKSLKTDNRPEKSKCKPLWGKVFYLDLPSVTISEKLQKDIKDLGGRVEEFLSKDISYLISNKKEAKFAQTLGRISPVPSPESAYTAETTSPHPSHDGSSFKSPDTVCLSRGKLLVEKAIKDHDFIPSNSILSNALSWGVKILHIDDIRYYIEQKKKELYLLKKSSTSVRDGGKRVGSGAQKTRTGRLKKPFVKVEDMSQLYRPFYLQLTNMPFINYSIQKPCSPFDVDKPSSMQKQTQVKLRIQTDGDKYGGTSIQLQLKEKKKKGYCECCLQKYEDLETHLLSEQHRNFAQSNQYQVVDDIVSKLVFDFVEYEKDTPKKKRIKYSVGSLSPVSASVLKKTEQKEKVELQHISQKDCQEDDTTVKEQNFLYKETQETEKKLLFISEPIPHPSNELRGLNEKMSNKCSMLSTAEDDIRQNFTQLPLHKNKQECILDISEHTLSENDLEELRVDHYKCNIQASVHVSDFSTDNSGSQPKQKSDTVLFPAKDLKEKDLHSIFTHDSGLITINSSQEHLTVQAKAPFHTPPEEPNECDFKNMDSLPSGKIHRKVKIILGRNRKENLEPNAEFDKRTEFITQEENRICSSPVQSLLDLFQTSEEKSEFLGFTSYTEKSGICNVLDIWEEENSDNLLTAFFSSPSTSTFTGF
Sequence of UniProt G9CGD6 (G9CGD6 whole entry, looked up): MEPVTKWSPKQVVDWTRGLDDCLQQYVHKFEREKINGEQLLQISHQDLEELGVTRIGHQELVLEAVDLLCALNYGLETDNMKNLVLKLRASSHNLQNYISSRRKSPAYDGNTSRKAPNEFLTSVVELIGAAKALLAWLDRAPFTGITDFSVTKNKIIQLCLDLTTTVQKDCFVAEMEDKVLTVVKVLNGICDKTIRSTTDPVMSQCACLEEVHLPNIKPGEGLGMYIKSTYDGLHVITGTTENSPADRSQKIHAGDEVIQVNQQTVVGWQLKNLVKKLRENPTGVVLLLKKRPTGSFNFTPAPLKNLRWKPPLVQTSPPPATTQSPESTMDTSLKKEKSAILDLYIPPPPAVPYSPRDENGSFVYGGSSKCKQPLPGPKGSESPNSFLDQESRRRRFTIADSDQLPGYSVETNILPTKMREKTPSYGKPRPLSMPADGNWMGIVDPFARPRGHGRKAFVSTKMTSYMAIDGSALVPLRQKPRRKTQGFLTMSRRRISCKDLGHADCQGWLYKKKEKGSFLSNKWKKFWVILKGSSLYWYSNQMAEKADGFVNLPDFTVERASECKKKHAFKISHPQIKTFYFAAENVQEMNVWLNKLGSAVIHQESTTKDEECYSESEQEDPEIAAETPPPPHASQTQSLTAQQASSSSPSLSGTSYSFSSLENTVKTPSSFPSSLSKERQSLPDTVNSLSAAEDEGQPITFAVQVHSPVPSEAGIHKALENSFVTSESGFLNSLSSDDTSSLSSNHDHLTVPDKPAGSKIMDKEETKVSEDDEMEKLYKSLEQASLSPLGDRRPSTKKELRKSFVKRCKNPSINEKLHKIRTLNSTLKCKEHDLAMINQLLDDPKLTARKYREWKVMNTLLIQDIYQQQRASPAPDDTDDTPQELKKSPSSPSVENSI
Sequence of UniProt Q16527 (Q16527 whole entry, looked up): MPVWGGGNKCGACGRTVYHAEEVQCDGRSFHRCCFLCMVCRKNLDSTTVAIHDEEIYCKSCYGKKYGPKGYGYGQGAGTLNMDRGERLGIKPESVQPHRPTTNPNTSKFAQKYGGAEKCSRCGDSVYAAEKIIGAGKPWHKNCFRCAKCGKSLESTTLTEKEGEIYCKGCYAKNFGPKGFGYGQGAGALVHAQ
Sequence of UniProt Q15398 (Q15398 whole entry, looked up): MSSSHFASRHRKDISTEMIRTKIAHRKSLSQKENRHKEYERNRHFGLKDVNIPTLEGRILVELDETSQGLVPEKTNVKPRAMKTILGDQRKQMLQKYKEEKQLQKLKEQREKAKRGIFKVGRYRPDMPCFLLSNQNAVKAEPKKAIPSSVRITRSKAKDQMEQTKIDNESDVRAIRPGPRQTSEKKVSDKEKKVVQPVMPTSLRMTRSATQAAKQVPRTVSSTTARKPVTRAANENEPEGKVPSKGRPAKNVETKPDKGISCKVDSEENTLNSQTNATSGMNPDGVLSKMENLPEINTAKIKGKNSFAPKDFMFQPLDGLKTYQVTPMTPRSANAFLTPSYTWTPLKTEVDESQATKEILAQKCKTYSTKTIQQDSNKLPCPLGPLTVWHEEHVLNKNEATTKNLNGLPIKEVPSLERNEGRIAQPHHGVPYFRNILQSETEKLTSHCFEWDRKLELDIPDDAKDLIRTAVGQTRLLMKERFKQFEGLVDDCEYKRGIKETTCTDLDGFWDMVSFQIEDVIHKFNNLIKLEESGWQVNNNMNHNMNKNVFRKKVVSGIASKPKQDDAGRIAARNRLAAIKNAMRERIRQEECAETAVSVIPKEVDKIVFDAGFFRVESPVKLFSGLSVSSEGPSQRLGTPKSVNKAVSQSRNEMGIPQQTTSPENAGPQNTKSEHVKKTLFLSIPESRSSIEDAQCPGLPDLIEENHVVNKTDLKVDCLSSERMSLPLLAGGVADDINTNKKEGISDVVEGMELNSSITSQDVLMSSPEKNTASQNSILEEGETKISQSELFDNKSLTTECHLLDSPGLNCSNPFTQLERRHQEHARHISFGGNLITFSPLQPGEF
Sequence of UniProt Q6P3W2 (Q6P3W2 whole entry, looked up): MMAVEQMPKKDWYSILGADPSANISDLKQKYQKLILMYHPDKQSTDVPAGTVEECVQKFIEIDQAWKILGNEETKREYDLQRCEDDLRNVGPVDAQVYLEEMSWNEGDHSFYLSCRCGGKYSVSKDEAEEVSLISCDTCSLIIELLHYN

Row | Target | log2 fold change [1] | log2 fold change [2] | log2 fold change [3] | log2 fold change [4] | log2 fold change [5] | log2 fold change [6] | log2 fold change [7] | log2 fold change [8] | log2 fold change [9] | log2 fold change [10] | log2 fold change [11] | log2 fold change [12] | log2 fold change [13] | log2 fold change [14] | log2 fold change [15] | log2 fold change [16] | log2 fold change [17] | log2 fold change [18] | log2 fold change [19] | log2 fold change [20]
1 | CNK3/IPCEF1 isoform 2 (UniProt G9CGD6) | -1.84 (active) | 0.129 | 0.326 | 0.105 | 0.4 | -0.131 | 0.002 | 0.168 |  |  |  |  |  |  |  |  |  |  |  | 
2 | COL12A1 (UniProt Q99715) |  | 0.086 |  | -0.021 |  | -0.097 | 0.198 | -0.154 | -0.117 | -0.031 | 0.88 | -0.056 | 0.166 | 0.827 |  |  |  |  |  | 
3 | DDAH1 (UniProt O94760) | 0.059 | 0.186 | -0.039 | -0.044 | 0.196 | -0.244 | 0.174 | -0.016 | 0.011 | 0 | -0.058 | -0.013 | -0.003 | -0.034 |  |  |  |  |  | 
4 | DNAJC24 (UniProt Q6P3W2) | 0.152 | -0.025 | -0.162 | 0.073 | -0.134 | 0.062 | -0.039 | -0.015 | 0.006 | 0.074 | 0.042 | -0.042 | 0.054 | -0.041 | 0 | -0.093 | 0.02 | 0.063 |  | 
5 | CNOT2 (UniProt F8VRS8) |  |  |  |  |  |  |  | -0.122 |  |  |  |  |  |  |  |  |  |  |  | 
6 | DBF4 (UniProt Q9UBU7) | -0.409 (active) | 0.004 | 0.059 | -0.009 | 0.035 | 0.091 | -0.021 | 0.07 |  | -0.031 | -0.018 | 0.038 | 0.043 |  | 0.05 | 0 | 0.17 | -0.146 | 0 | -0.028
7 | CSRP2 (UniProt Q16527) | -0.018 |  | -0.068 | 0.118 | 0.052 |  |  |  |  | -0.157 | 0.051 | -0.012 | 0.068 |  |  |  |  |  | -0.063 | 0.072
8 | DLGAP5 isoform 3 (UniProt Q15398) | -0.176 | -0.098 | 0.05 |  | -0.505 | 0.017 | 0.18 |  |  |  |  |  |  |  |  |  |  |  | 0.092 | 0.031
